The text below walks through data of PubChem BioAssay (NCI).

About 83,000 compounds went through this panel and 20% of them were active in at least one assay; those are over-represented in the sample as a whole.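 Plates (96-well) were seeded with cells, treated with compound at one concentration, and incubated for 48 hours before percent growth was determined.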 Values without a mark were called inactive. Activity calls are given as the source filed them. Rule for the calls: active = growth percent below 10; inactive = the rest.

Among the test systems are HCT-15 colon; HT29 colon; SNB-75 CNS; SNB-19 CNS; U251 CNS; PC-3 prostate; SK-MEL-5 melanoma; UACC-62 melanoma; LOX IMVI melanoma; SK-MEL-28 melanoma.
Assay in all cases: NCI-60 one-dose screen, 48 h (100 = growth as untreated, 0 = no growth, -100 = all killed)
What all share (conditions): 10 µM unless noted

As to `CCn1cc(C2=C(c3cn(C)c4ncccc34)C(=O)NC2=O)c2cccnc21`, the growth is 67.6% with HCT-15 colon; 72.4% in the test with HT29 colon; -10.8% (active) in the test on SNB-75 CNS; 87.7% with SNB-19 CNS; 76.7% in the test on U251 CNS; 66% with PC-3 prostate. The growth in the test on SK-MEL-5 melanoma is 86.3%; with UACC-62 melanoma, 70%; in the test on LOX IMVI melanoma, 66.5%; in the test with SK-MEL-28 melanoma it was 90.7%.

Consider `COC1=CC(c2ccc[nH]2)=N/C1=C\c1[nH]c(C)c(CC(=O)OCc2ccccc2)c1C`, for which the growth was -11% (active) with HCT-15 colon; 4.42% (active) in the test on HT29 colon; -7.14% (active) in the test on SNB-75 CNS; 23.5% with SNB-19 CNS; -21% (active) in the test on U251 CNS; 2.94% (active) in the test with PC-3 prostate. The growth is -91.5% (active) in the test with SK-MEL-5 melanoma, -31.7% (active) in the test on UACC-62 melanoma, -75.4% (active) in the test with LOX IMVI melanoma and -18.2% (active) in the test on SK-MEL-28 melanoma.

Consider `CN(CCC#N)c1ccc(/C=C2\NC(=O)NC2=O)cc1`, for which the growth was 104% with HCT-15 colon; 82.4% in the test with HT29 colon; 102% in the test on SNB-75 CNS; 102% with SNB-19 CNS; 112% in the test with U251 CNS; 94.8% with PC-3 prostate. In addition, the growth in the test with SK-MEL-5 melanoma was 102%; in the test on UACC-62 melanoma, 91.1%; in the test with LOX IMVI melanoma, 87.9%; with SK-MEL-28 melanoma, 109%.

With `O=C1/C(=C/c2ccc(C(F)(F)F)cc2)COc2ccc(O)cc21`, the growth was 40.6% with HCT-15 colon; 44.2% in the test with HT29 colon; 81.1% in the test with SNB-75 CNS; 85.3% in the test on SNB-19 CNS; 52.3% in the test with U251 CNS; 70.3% in the test on PC-3 prostate. The growth in the test on SK-MEL-5 melanoma is 97.4%; in the test with UACC-62 melanoma, 80.2%; in the test on LOX IMVI melanoma it was 2.9% (active); in the test on SK-MEL-28 melanoma it was 100%.

As to `CCCCCCCC/C=C\CCCCCCCCOc1ccc(CC(=O)NCC[N+](C)(C)C)cc1`, the growth was 60.4% with HCT-15 colon; 24.5% with HT29 colon; 34.6% in the test with SNB-75 CNS; 13.4% in the test on SNB-19 CNS; 16.9% with U251 CNS; 4.88% (active) with PC-3 prostate. The growth in the test on SK-MEL-5 melanoma is 87.3%; in the test with UACC-62 melanoma, 61.3%; in the test with LOX IMVI melanoma, 83.2%; with SK-MEL-28 melanoma, 91.7%.

Turning to `CCN(CC)CCNC(=O)c1ccc(-c2nc3ccc4[nH]ncc4c3c3c2CCCC3)cc1`, the growth was 28.3% in the test on HCT-15 colon; 68.3% in the test with HT29 colon; 54.2% in the test with SNB-75 CNS; 85.4% with SNB-19 CNS; 54.9% in the test with U251 CNS; 57.2% in the test with PC-3 prostate. Besides, the growth in the test on SK-MEL-5 melanoma is 69.8%; in the test with UACC-62 melanoma it was 33.8%; in the test with LOX IMVI melanoma, 46%; in the test on SK-MEL-28 melanoma it was 73.2%.

Regarding `Cn1cc(C(=O)c2nc(-c3c[nH]c4ccc(Br)cc34)no2)c2cc(Br)ccc21`, the growth with HCT-15 colon is 56.1%; in the test on HT29 colon it was 44%; with SNB-75 CNS it was 73.7%; in the test with SNB-19 CNS, 86.2%; in the test with U251 CNS it was 52%; in the test with PC-3 prostate, 39.3%. Also, the growth in the test on SK-MEL-5 melanoma is 83.4%; in the test on UACC-62 melanoma, 86.1%; in the test with LOX IMVI melanoma, 78.3%; in the test on SK-MEL-28 melanoma, 92%.

Take `CCOC(=O)NN1CC(O)=C(c2nc(-c3ccc(Br)cc3)cs2)C1=N`: the growth with HCT-15 colon was 115%; in the test on HT29 colon it was 108%; in the test on SNB-75 CNS it was 101%; in the test with SNB-19 CNS, 98.7%; in the test with U251 CNS, 113%; in the test on PC-3 prostate, 85.2%. Moreover, the growth was 103% in the test on SK-MEL-5 melanoma, 110% in the test on UACC-62 melanoma, 106% in the test on LOX IMVI melanoma and 113% in the test with SK-MEL-28 melanoma.

As for `COc1cc(Nc2c3ccc(Cl)cc3nc3ccc(OC)cc23)c2ncccc2c1`, the growth in the test on HCT-15 colon was 23.8%; with HT29 colon, 38.1%; in the test on SNB-75 CNS, 70.1%; in the test on SNB-19 CNS, 66.6%; with U251 CNS, 31.5%; in the test with PC-3 prostate, 38%. The growth was 33% in the test on SK-MEL-5 melanoma, 36.4% in the test with UACC-62 melanoma, 29.3% with LOX IMVI melanoma and 50% in the test with SK-MEL-28 melanoma.

Consider `CN(C)c1ccc(/C=C/C(=O)c2ccc(Nc3nc(Nc4ccc(F)cc4)nc(Nc4ccc(Cl)cc4)n3)cc2)cc1`, for which the growth in the test on HCT-15 colon was 57%; with HT29 colon, 60.7%; with SNB-75 CNS, 76.9%; in the test with SNB-19 CNS, 92.7%; in the test with U251 CNS, 67.9%; with PC-3 prostate, 57.2%. For the same molecule, the growth is 50.2% with SK-MEL-5 melanoma, 75.2% with UACC-62 melanoma, 75.6% with LOX IMVI melanoma and 74.3% in the test on SK-MEL-28 melanoma.

Turning to `O=C(N=Nc1c(O)[nH]c2ccccc12)Nc1ccc(Cl)cc1`, the growth in the test with HCT-15 colon was 87.3%; with HT29 colon it was 93.5%; in the test with SNB-75 CNS it was 101%; with SNB-19 CNS, 89.3%; in the test on U251 CNS, 100%; with PC-3 prostate, 89.8%. Further, the growth in the test with SK-MEL-5 melanoma is 90.7%; with UACC-62 melanoma it was 75.7%; in the test on LOX IMVI melanoma, 86.5%; with SK-MEL-28 melanoma it was 91.5%.

With `CN(Cc1cnc2nc(N)nc(N)c2n1)c1c(Cl)cc(C(=O)NC(CCC(=O)O)C(=O)O)cc1Cl` (stereo not given), the growth in the test on HCT-15 colon is 28%; with HT29 colon it was 30.4%; in the test on SNB-75 CNS, 63.9%; in the test on SNB-19 CNS, 31.7%; in the test with U251 CNS, 33.4%; in the test with PC-3 prostate it was 22.5%. In addition, the growth in the test on SK-MEL-5 melanoma was 21.3%; with UACC-62 melanoma, 16.4%; in the test with LOX IMVI melanoma, 13.8%; in the test with SK-MEL-28 melanoma, 63.3%.

As for `COc1ccc(/C=C/C(=O)c2ccc(Nc3nc(Nc4ccc(F)cc4)nc(Nc4ccc(Cl)cc4)n3)cc2)cc1`, the growth in the test on HCT-15 colon is 100%; with HT29 colon it was 94.1%; in the test on SNB-75 CNS, 95.6%; in the test with SNB-19 CNS it was 115%; in the test with U251 CNS, 111%; in the test with PC-3 prostate, 81.4%. The growth with SK-MEL-5 melanoma was 83.6%; in the test with UACC-62 melanoma, 105%; in the test on LOX IMVI melanoma it was 102%; in the test on SK-MEL-28 melanoma, 110%.

Regarding `CN(C)c1ccc(C(=NO)c2ccc(N(C)C)cc2)cc1`, the growth in the test with HCT-15 colon was 24.4%; with HT29 colon it was 5.39% (active); in the test with SNB-75 CNS, 53.6%; in the test with SNB-19 CNS, 46.3%; in the test on U251 CNS, 28.1%; with PC-3 prostate, 58%. In addition, the growth with SK-MEL-5 melanoma is 14.5%; with UACC-62 melanoma, 28.1%; with LOX IMVI melanoma, 43.1%; in the test with SK-MEL-28 melanoma it was 56.3%.

For the molecule `Cn1cccc1/C=C1\C(=O)Nc2ccccc21`, the growth was 50.9% in the test on HCT-15 colon; 103% in the test on HT29 colon; 90.3% with SNB-75 CNS; 90.4% in the test with SNB-19 CNS; 97.7% with U251 CNS; 94.2% in the test with PC-3 prostate. Further, the growth is 56.6% in the test on SK-MEL-5 melanoma, 90.6% with UACC-62 melanoma, 87.2% in the test with LOX IMVI melanoma and 112% in the test on SK-MEL-28 melanoma.

For `COc1ccc(Nc2ncccc2NC(=O)c2cn(Cc3cccc(Oc4ccccc4)c3)nn2)cc1OC`, the growth with HCT-15 colon was 67.7%; in the test on HT29 colon, 81.1%; with SNB-75 CNS, 76.2%; in the test on SNB-19 CNS it was 79.2%; with U251 CNS, 74.5%; in the test on PC-3 prostate it was 67.3%. The growth in the test with SK-MEL-5 melanoma was 45.1%; in the test with UACC-62 melanoma it was 57.5%; in the test on LOX IMVI melanoma, 67%; with SK-MEL-28 melanoma, 83.4%.

On to `COc1cc(/C=C\c2cc(/C=C\c3ccc(O)c(OC)c3)n(C(=O)CNc3ccc(Cl)cc3)n2)ccc1O`, for which the growth with HCT-15 colon is 11.3%; in the test on HT29 colon it was 15.8%; in the test on SNB-75 CNS, 25.5%; with SNB-19 CNS it was 45.6%; in the test with U251 CNS, 16.1%; in the test on PC-3 prostate, 33.9%. In addition, the growth with SK-MEL-5 melanoma is 15.9%; in the test with UACC-62 melanoma it was 10.9%; in the test on LOX IMVI melanoma, 11.2%; in the test on SK-MEL-28 melanoma it was 49.5%.

Regarding `CN1C(=O)N(C)C2C1NC(=S)N2/N=C/C=C/c1ccccc1[N+](=O)[O-]` (stereo not given), the growth in the test on HCT-15 colon was 29%; in the test with HT29 colon it was 2.85% (active); in the test on SNB-75 CNS it was -5.19% (active); with SNB-19 CNS, 37%; in the test on U251 CNS it was 20.2%; in the test with PC-3 prostate, 17.3%. Further, the growth was 11.8% with SK-MEL-5 melanoma, 26.4% with UACC-62 melanoma, 31.6% in the test on LOX IMVI melanoma and 56.7% in the test with SK-MEL-28 melanoma.

For the molecule `CCCNc1nc2ccccc2c2c(=O)c3cccc(Cl)c3sc12`, the growth with HCT-15 colon is 89.7%; with HT29 colon, 81.8%; in the test with SNB-75 CNS, 82.3%; with SNB-19 CNS, 110%; in the test on U251 CNS, 97.9%; with PC-3 prostate, 88.5%. Further, the growth with SK-MEL-5 melanoma is 97.6%; with UACC-62 melanoma, 84.3%; in the test with LOX IMVI melanoma, 90.2%; in the test with SK-MEL-28 melanoma, 115%.

As to `Nc1ncnc2c1c(-c1ccc(Oc3ccccc3)cc1)nn2CC1SSCC1O` (stereo not given), the growth is 65.3% with HCT-15 colon; 39.2% with HT29 colon; 43.5% with SNB-75 CNS; 45.5% with SNB-19 CNS; 39.7% with U251 CNS; 61.7% with PC-3 prostate. For the same molecule, the growth in the test with SK-MEL-5 melanoma is -42.9% (active); in the test on UACC-62 melanoma it was -76.1% (active); with LOX IMVI melanoma it was 19.2%; in the test on SK-MEL-28 melanoma, 2.15% (active).

On to `N=c1sc(Cc2cc(Cl)ccc2Cl)cn1CC(=O)c1ccccc1`, for which the growth with HCT-15 colon is 23.5%; in the test on HT29 colon, 16.1%; in the test on SNB-75 CNS, 5.16% (active); in the test with SNB-19 CNS it was 63.6%; with U251 CNS it was 40.4%; with PC-3 prostate, 62.5%. The growth with SK-MEL-5 melanoma was 37.3%; in the test with UACC-62 melanoma, 17.1%; with LOX IMVI melanoma it was 25.1%; with SK-MEL-28 melanoma, 58.5%.
